Reference: PubChem BioAssay AID1159580 (chemical genetic matrix, 2015)
Hit rate of the full screen: of about 5,500 compounds, about 2,000 (36%) were called active. About 18% were inconclusive and are not listed. No stated cut-off is given here; in the data, active means normalized growth mostly below about 0.91 (no sharp cut-off); inconclusive means no clear call, values can overlap the other calls; inactive means mostly above about 0.92. This is one part of the list.

Experiment: chemical genetic growth profiling, strain panel (AID 1159580);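 further: tested at 20 µM; growth read once vehicle control cultures reached saturation at 30 °C; 1 = growth at the plate median or of vehicle wells; lower values mean less growth of the strain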
Conditions: growth OD

Measured: normalized growth

Oc1c(Cl)cc(Cl)c2cccnc12
active: S. cerevisiae deletion strains, locus YJR066W, strain TOR1, active compounds read low -0.00116 | S. cerevisiae deletion strains, locus YJR075W, strain HOC1, active compounds read low 0.0672 | S. cerevisiae deletion strains, locus YKL009W, strain mrt4, active compounds read low 0.092 | S. cerevisiae deletion strains, locus YKL068W, active compounds read low 0.0598 | S. cerevisiae deletion strains, locus YKL085W, strain MDH1 (second series), active compounds read low 0.057 | S. cerevisiae deletion strains, locus YKL085W, strain MDH1, active compounds read low 0.057 | S. cerevisiae deletion strains, locus YKL160W, strain elf1, active compounds read low 0.067 | S. cerevisiae deletion strains, locus YKL190W, strain CNB1, active compounds read low 0.0458 | S. cerevisiae deletion strains, locus YKR001C, strain vps1, active compounds read low 0.0676 | S. cerevisiae deletion strains, locus YKR026C, strain gcn3, active compounds read low 0.0676 | S. cerevisiae deletion strains, locus YKR091W, strain srl3, active compounds read low 0.0658 | S. cerevisiae deletion strains, locus YLL001W, strain dnm1, active compounds read low 0.0628 | S. cerevisiae deletion strains, locus YLL026W, active compounds read low 0.0652 | S. cerevisiae deletion strains, locus YLL041C, strain sdh2, active compounds read low 0.0595 | S. cerevisiae deletion strains, locus YLR027C, strain aat2, active compounds read low 0.0596 | S. cerevisiae deletion strains, locus YLR039C, strain RIC1, active compounds read low 0.0746 | S. cerevisiae deletion strains, locus YLR058C, strain SHM2, active compounds read low 0.0468 | S. cerevisiae deletion strains, locus YLR102C, strain apc9, active compounds read low 0.0634 | S. cerevisiae deletion strains, locus YLR113W, strain HOG1, active compounds read low 0.152 | S. cerevisiae deletion strains, locus YLR221C, strain rsa3, active compounds read low 0.0659 | S. cerevisiae deletion strains, locus YLR258W, strain gsy2, active compounds read low 0.0626 | S. cerevisiae deletion strains, locus YLR262C, strain YPT6 (second series), active compounds read low 0.0862 | S. cerevisiae deletion strains, locus YLR262C, strain YPT6, active compounds read low 0.0908 | S. cerevisiae deletion strains, locus YLR268W, strain sec22, active compounds read low 0.0715 | S. cerevisiae deletion strains, locus YLR320W, strain mms22, active compounds read low 0.0895 | S. cerevisiae deletion strains, locus YLR330W, strain CHS5, active compounds read low 0.0519 | S. cerevisiae deletion strains, locus YLR342W, strain FKS1 (second series), active compounds read low 0.0706 | S. cerevisiae deletion strains, locus YLR342W, strain FKS1, active compounds read low 0.068 | S. cerevisiae deletion strains, locus YLR357W, strain rsc2, active compounds read low 0.116 | S. cerevisiae deletion strains, locus YLR370C, strain arc18, active compounds read low 0.0682 | S. cerevisiae deletion strains, locus YLR371W, strain rom2, active compounds read low 0.0693 | S. cerevisiae deletion strains, locus YLR384C, strain iki3, active compounds read low 0.0654 | S. cerevisiae deletion strains, locus YLR418C, strain cdc73, active compounds read low 0.106 | S. cerevisiae deletion strains, locus YML016C, strain PPZ1, active compounds read low 0.0467 | S. cerevisiae deletion strains, locus YML032C, strain rad52, active compounds read low 0.0695 | S. cerevisiae deletion strains, locus YML120C, strain ndi1, active compounds read low 0.0608 | S. cerevisiae deletion strains, locus YML124C, strain tub3, active compounds read low 0.0633 | S. cerevisiae deletion strains, locus YMR058W, strain fet3, active compounds read low 0.0638 | S. cerevisiae deletion strains, locus YMR078C, strain ctf18, active compounds read low 0.0725 | S. cerevisiae deletion strains, locus YMR125W, strain sto1, active compounds read low 0.0693 | S. cerevisiae deletion strains, locus YMR129W, active compounds read low 0.0704 | S. cerevisiae deletion strains, locus YMR205C, strain PFK2, active compounds read low 0.087 | S. cerevisiae deletion strains, locus YMR223W, strain ubp8, active compounds read low 0.0733 | S. cerevisiae deletion strains, locus YMR231W, strain pep5, active compounds read low 0.0731 | S. cerevisiae deletion strains, locus YMR263W, strain SAP30, active compounds read low 0.057 | S. cerevisiae deletion strains, locus YMR307W, strain GAS1, active compounds read low 0.101 | S. cerevisiae deletion strains, locus YNL067W, strain RPL9B, active compounds read low 0.0516 | S. cerevisiae deletion strains, locus YNL071W, strain lat1, active compounds read low 0.0698 | S. cerevisiae deletion strains, locus YNL128W, strain TEP1, active compounds read low 0.0643 | S. cerevisiae deletion strains, locus YNL153C, strain GIM3, active compounds read low 0.0512 | S. cerevisiae deletion strains, locus YNL183C, strain NPR1, active compounds read low -0.00339 | S. cerevisiae deletion strains, locus YNL209W, strain ssb2, active compounds read low 0.0648 | S. cerevisiae deletion strains, locus YNL233W, strain BNI4, active compounds read low 0.0545 | S. cerevisiae deletion strains, locus YNL248C, strain rpa49, active compounds read low 0.0607 | S. cerevisiae deletion strains, locus YNL250W, strain rad50, active compounds read low 0.0707 | S. cerevisiae deletion strains, locus YNL271C, strain bni1, active compounds read low 0.0672 | S. cerevisiae deletion strains, locus YNL298W, strain CLA4, active compounds read low 0.0667 | S. cerevisiae deletion strains, locus YNL307C, strain MCK1, active compounds read low 0.0744 | S. cerevisiae deletion strains, locus YNL322C, strain KRE1 (second series), active compounds read low 0.0728 | S. cerevisiae deletion strains, locus YNL322C, strain KRE1, active compounds read low 0.0468 | S. cerevisiae deletion strains, locus YNR049C, strain mso1, active compounds read low 0.0631 | S. cerevisiae deletion strains, locus YNR052C, strain pop2, active compounds read low 0.0629 | S. cerevisiae deletion strains, locus YOL006C, strain TOP1, active compounds read low 0.108 | S. cerevisiae deletion strains, locus YOL147C, strain pex11, active compounds read low 0.0586 | S. cerevisiae deletion strains, locus YOR001W, strain rrp6, active compounds read low 0.072 | S. cerevisiae deletion strains, locus YOR061W, strain CKA2, active compounds read low 0.045 | S. cerevisiae deletion strains, locus YOR069W, strain VPS5, active compounds read low 0.046 | S. cerevisiae deletion strains, locus YOR070C, strain gyp1, active compounds read low 0.0611 | S. cerevisiae deletion strains, locus YOR080W, strain dia2, active compounds read low 0.0794 | S. cerevisiae deletion strains, locus YOR083W, strain WHI5, active compounds read low 0.0648 | S. cerevisiae deletion strains, locus YOR106W, strain vam3, active compounds read low 0.0647 | S. cerevisiae deletion strains, locus YOR136W, strain idh2, active compounds read low 0.0779 | S. cerevisiae deletion strains, locus YOR144C, strain elg1, active compounds read low 0.0585 | S. cerevisiae deletion strains, locus YOR184W, strain ser1, active compounds read low 0.0845 | S. cerevisiae deletion strains, locus YOR231W, strain MKK1, active compounds read low 0.105 | S. cerevisiae deletion strains, locus YOR265W, strain rbl2, active compounds read low 0.0654 | S. cerevisiae deletion strains, locus YOR270C, strain vph1, active compounds read low 0.0804 | S. cerevisiae deletion strains, locus YOR290C, strain snf2, active compounds read low 0.062 | S. cerevisiae deletion strains, locus YOR316C, strain cot1, active compounds read low 0.0632 | S. cerevisiae deletion strains, locus YPL051W, strain arl3, active compounds read low 0.0645 | S. cerevisiae deletion strains, locus YPL055C, strain LGE1, active compounds read low 0.0675 | S. cerevisiae deletion strains, locus YPL078C, strain atp4, active compounds read low 0.0648 | S. cerevisiae deletion strains, locus YPL106C, strain sse1, active compounds read low 0.0892 | S. cerevisiae deletion strains, locus YPL240C, strain hsp82, active compounds read low 0.0586 | S. cerevisiae deletion strains, locus YPL241C, strain CIN2, active compounds read low 0.0475 | S. cerevisiae deletion strains, locus YPL256C, strain CLN2, active compounds read low 0.126 | S. cerevisiae deletion strains, locus YPR119W, strain clb2, active compounds read low 0.0705 | S. cerevisiae deletion strains, locus YPR141C, strain kar3, active compounds read low 0.0755 | S. cerevisiae deletion strains, locus YPR163C, strain tif3, active compounds read low 0.074 | S. cerevisiae deletion strains, locus YPR167C, strain met16, active compounds read low 0.0659 | S. cerevisiae deletion strains, strain wtn01, active compounds read low 0.0707 | S. cerevisiae strains, strain wild type, active compounds read low 0.0471
